Experiments:
Experiment in all cases: log2 ratio of Biotin-Ahx-Ub-VS probe labelling (fragment/DMSO); higher = less target engagement (more negative = stronger competition), active = hit call of the paper (q ≤ 0.05, log2 ratio ≤ -1)
Settings in all cases: compound concentration: 200 uM; treatment time: 3 h
USP34 = USP34 (UniProt Q70CQ2)
Method in brief: (§1)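 HEK293T lysate (495 µg per sample, in Tris/CHAPS/IGEPAL buffer with protease inhibitors) was exposed in triplicate for 3 h to fragment at 200 µM or to vehicle, then to Biotin-Ahx-Ub-VS at 0.5 µM final for 1 h. Labelled DUBs were enriched on NeutrAvidin, digested with LysC and trypsin, and analysed by diaPASEF LC-MS/MS. Spectronaut label-free quantities were normalised to the global median, and values are average log2 ratios of fragment over vehicle from an unpaired t-test. Only proteins with ≥2 unique peptides were used.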

USP36 = molecular target: T1, USP36 (UniProt Q9P275)
T1 sequence (whole entry): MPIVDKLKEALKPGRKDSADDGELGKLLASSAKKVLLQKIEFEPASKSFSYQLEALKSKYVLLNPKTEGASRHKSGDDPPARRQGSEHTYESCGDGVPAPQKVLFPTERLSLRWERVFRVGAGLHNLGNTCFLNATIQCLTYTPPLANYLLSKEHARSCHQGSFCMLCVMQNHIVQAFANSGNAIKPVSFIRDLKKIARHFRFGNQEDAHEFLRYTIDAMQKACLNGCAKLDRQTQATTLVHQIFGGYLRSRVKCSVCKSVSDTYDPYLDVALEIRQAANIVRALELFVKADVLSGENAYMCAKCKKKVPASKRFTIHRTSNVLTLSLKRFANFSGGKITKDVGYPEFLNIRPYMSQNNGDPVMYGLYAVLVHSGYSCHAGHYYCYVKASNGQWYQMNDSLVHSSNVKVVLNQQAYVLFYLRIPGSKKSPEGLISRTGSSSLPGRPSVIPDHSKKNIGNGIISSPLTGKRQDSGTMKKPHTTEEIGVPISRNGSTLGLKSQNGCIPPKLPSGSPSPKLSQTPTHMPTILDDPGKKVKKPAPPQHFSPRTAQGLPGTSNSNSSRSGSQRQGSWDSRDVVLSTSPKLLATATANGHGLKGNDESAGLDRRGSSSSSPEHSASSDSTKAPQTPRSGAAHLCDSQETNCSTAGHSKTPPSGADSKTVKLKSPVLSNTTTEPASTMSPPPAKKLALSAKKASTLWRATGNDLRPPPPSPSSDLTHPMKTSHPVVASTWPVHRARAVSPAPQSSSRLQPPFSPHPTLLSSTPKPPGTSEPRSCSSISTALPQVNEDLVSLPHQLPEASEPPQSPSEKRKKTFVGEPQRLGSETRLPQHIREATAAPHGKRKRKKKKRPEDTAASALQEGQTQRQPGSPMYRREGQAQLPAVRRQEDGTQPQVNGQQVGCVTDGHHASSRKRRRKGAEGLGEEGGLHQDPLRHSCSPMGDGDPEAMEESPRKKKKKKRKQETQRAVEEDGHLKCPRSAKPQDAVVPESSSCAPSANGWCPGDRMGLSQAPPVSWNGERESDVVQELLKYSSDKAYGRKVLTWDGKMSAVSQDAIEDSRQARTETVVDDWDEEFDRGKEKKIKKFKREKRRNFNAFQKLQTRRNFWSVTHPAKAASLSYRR
Method in brief: as §1

USP38 = molecular target: T2, USP38 (UniProt Q8NB14)
T2 sequence (whole entry): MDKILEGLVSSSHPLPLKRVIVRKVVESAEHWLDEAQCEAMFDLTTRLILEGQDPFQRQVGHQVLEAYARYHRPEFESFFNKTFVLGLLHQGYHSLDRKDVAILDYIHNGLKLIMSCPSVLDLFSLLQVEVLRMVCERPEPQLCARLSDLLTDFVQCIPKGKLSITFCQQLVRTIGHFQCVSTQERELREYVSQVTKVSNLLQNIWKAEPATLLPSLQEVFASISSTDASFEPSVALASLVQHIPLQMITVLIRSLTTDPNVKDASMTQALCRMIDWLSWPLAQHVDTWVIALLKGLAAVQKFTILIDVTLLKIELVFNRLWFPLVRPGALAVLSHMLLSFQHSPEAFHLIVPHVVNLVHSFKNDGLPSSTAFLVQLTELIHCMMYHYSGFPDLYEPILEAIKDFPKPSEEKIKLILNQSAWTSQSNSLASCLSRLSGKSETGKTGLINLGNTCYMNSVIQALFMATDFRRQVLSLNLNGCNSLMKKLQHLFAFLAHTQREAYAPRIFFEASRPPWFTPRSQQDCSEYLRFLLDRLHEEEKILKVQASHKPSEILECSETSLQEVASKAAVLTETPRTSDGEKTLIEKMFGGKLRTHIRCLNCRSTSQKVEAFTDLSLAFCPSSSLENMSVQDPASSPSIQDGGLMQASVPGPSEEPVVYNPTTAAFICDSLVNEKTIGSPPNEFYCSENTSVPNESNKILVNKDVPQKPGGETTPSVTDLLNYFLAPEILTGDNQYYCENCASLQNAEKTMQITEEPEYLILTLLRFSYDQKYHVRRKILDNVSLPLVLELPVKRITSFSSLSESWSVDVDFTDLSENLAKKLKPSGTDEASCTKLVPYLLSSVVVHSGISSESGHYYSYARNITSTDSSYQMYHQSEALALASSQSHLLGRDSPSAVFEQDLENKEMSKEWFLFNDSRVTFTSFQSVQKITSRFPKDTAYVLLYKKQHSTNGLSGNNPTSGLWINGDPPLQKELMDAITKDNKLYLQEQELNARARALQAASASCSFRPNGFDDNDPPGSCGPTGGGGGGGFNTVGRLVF
Method in brief: as §1

USP39 = molecular target: T3, USP39 (UniProt Q53GS9)
T3 sequence (whole entry): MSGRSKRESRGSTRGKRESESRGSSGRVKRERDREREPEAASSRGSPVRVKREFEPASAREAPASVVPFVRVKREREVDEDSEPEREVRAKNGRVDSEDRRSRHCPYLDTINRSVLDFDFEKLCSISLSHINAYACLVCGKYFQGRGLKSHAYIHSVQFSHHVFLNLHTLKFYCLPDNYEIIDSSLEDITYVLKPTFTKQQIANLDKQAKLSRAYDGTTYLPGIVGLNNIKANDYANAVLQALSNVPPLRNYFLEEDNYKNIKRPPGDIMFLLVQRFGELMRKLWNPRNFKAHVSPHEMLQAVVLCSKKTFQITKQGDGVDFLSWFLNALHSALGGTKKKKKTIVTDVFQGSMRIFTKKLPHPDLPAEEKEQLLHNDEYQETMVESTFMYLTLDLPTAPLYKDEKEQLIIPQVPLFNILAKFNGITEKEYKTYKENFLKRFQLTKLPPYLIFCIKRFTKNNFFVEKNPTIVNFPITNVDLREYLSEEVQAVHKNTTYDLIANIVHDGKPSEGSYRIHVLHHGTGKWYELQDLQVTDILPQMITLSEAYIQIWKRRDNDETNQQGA
Method in brief: as §1

USP4 = molecular target: T4, USP4 (UniProt Q13107)
T4 sequence (whole entry): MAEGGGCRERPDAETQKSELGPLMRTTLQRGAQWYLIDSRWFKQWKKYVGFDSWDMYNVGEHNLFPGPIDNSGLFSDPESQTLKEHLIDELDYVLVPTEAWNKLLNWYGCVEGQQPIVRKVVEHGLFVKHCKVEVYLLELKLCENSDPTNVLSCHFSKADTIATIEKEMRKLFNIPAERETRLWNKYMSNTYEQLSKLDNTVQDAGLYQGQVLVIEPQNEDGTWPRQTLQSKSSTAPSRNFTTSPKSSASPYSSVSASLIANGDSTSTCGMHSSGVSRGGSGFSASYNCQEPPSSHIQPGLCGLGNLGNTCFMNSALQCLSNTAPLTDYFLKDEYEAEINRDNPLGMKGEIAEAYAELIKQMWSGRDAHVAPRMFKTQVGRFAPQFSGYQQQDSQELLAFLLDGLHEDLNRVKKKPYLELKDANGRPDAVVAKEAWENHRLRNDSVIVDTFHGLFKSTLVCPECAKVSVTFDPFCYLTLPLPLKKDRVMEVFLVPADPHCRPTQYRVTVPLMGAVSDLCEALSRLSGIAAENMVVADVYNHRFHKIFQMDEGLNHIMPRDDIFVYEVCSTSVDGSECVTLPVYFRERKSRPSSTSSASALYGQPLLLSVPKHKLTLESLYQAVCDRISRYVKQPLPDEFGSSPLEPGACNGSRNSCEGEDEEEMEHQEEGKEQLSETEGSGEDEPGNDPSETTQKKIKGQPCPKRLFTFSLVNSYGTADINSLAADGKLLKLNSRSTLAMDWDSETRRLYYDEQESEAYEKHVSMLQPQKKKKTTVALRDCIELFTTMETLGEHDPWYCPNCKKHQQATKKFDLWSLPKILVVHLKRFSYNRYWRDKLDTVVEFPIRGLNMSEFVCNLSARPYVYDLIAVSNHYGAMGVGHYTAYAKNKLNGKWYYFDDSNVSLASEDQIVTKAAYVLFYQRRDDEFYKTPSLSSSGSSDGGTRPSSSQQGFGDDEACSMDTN
Method in brief: as §1

Measured: log2 ratio of Biotin-Ahx-Ub-VS probe labelling

Sequence of USP34 (Q70CQ2 whole entry, the tested form may be a part): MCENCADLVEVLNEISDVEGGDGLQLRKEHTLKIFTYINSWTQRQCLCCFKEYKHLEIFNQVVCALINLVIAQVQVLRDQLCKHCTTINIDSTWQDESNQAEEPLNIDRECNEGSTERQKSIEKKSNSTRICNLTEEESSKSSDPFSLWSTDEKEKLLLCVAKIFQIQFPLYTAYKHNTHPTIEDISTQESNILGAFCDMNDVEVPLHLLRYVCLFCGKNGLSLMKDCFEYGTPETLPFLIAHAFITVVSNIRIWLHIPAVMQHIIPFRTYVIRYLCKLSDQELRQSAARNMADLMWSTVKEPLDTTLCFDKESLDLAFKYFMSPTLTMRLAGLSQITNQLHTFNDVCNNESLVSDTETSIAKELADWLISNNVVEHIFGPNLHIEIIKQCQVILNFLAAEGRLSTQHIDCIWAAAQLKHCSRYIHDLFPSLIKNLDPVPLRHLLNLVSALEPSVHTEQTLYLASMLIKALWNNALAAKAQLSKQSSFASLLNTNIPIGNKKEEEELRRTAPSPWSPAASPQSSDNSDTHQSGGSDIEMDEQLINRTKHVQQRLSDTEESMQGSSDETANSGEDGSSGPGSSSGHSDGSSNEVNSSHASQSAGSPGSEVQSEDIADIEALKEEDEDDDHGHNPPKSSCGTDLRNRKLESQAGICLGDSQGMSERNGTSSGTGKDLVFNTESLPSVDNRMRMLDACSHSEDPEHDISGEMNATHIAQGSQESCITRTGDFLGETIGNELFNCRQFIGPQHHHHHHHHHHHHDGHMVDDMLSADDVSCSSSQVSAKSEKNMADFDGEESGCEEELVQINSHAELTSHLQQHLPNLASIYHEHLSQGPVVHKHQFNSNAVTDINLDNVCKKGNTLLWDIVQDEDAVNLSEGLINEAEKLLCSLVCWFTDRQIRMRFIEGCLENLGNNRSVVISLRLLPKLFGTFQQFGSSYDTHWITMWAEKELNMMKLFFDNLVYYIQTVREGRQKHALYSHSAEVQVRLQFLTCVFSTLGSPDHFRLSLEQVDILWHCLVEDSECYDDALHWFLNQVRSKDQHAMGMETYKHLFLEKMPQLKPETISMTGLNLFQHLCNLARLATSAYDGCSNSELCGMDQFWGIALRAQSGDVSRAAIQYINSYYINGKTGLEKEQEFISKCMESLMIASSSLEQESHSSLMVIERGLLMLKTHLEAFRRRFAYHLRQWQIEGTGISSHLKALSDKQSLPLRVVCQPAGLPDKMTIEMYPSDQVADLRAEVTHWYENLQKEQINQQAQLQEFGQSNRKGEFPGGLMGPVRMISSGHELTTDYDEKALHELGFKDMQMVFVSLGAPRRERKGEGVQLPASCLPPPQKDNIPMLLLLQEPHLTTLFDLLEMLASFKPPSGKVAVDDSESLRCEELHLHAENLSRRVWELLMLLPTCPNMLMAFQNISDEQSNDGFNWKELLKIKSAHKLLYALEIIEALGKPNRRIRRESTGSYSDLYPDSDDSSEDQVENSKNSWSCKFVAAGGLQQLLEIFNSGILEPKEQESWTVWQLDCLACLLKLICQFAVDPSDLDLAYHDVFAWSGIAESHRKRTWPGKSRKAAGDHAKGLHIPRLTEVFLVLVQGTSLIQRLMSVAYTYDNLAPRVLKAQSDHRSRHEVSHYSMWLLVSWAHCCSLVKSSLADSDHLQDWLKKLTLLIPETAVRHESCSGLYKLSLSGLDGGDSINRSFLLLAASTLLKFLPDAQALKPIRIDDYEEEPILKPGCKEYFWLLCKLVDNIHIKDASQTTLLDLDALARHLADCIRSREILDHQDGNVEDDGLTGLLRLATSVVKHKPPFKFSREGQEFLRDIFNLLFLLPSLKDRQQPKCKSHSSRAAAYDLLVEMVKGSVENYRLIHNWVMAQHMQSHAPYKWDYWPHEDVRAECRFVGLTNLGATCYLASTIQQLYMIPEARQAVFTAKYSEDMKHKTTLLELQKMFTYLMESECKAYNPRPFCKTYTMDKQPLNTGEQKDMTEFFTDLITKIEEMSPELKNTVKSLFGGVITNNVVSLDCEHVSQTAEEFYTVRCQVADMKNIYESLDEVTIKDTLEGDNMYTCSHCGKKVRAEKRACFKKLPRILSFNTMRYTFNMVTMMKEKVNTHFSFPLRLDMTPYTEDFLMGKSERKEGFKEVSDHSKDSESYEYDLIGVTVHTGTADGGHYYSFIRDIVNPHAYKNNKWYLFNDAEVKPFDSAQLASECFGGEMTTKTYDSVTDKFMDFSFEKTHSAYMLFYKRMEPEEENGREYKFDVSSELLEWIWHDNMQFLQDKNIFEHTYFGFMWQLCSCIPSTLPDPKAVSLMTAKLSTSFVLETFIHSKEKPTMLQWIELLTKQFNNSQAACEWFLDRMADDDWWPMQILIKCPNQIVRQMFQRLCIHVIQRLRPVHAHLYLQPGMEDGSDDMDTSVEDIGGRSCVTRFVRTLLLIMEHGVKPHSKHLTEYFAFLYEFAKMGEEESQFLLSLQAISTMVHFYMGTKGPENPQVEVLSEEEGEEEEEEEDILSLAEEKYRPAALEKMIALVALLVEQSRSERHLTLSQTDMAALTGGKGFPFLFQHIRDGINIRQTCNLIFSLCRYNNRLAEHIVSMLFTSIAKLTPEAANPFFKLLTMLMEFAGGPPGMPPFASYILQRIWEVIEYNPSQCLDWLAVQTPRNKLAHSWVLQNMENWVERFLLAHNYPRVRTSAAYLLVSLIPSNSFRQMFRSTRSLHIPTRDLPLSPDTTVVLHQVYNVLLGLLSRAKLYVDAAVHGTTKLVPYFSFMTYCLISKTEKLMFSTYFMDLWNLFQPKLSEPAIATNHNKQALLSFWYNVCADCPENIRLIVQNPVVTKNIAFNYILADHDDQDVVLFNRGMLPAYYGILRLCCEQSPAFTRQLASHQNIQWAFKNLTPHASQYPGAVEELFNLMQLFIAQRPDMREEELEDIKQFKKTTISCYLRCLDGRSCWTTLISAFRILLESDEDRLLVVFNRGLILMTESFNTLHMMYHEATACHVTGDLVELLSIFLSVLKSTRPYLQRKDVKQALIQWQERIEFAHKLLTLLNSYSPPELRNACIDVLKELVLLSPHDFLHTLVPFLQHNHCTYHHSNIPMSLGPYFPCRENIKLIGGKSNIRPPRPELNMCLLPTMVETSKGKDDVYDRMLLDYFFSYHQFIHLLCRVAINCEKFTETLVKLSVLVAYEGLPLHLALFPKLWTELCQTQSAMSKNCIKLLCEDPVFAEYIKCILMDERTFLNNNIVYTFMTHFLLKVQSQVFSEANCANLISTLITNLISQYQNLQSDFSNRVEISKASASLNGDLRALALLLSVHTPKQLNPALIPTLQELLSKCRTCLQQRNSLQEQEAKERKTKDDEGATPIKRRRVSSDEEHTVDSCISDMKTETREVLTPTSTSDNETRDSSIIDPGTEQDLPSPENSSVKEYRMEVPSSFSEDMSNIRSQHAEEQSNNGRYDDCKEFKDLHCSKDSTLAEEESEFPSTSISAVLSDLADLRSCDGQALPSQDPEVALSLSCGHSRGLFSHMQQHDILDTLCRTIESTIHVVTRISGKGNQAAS

CC(=O)Nc1ccc(NC(=O)CCl)cc1
inactive: USP34 -0.128 | USP36 -0.0191 | USP38 0.0936 | USP39 0.432 | USP4 -0.163
